From PubChem BioAssay (NCATS)
Records with an inconclusive call do not appear. Entries that show only a call come without a potency. The source made the active and inactive calls. Calls follow the shape of the dose curve; as a rule, active = well fitted inhibition curve with a large enough effect; inconclusive = small, poorly fitted or top-dose-only effect; inactive = no such curve, though single readings can be large or run the other way.

Assay: Primary qHTS for inhibitors of nuclear receptor binding SET domain protein 2 (NSD2) in an RCH-ACV wild type WT cells (2C) (AID 1645877); also: nearly all actives have a fitted effect of over 70% in size
Details: RCH-ACV (leukaemia line) NSD2 WT (2C) viability, CellTiter-Glo, 72 h; series mostly up to 44.9 µM
Potency is read from the fitted curve at half-maximal effect.

Structure (SMILES)	Potency	outcome
COc1cc2c(cc1O)CCN[C@]21CS[C@@H]2c3c(OC(C)=O)c(C)c4c(c3[C@H](COC1=O)N1[C@@H]2[C@H]2c3c(cc(C)c(OC)c3O)C[C@@H]([C@@H]1O)N2C)OCO4	1.4 nM (active)	–
O=C(O)c1cc(O[C@@H]2O[C@H](CO[C@@H]3OC[C@@H](O)[C@H](O)[C@H]3O)[C@@H](O)[C@H](O)[C@H]2O)c2ccccc2c1O	inactive	–
CC1=CC[C@]2(C(=O)O[C@@H]3O[C@H](CO[C@@H]4O[C@H](CO)[C@@H](O[C@@H]5O[C@@H](C)[C@H](O)[C@@H](O)[C@H]5O)[C@H](O)[C@H]4O)[C@@H](O)[C@H](O)[C@H]3O)CC[C@]3(C)C(CCC4[C@@]5(C)C[C@@H](O)[C@H](O)[C@@](C)(CO)C5CC[C@]43C)C2C1C (some centres not stated)	–	inactive [at 9.23 µM]
CC(=O)O[C@@H]1C[C@@]23C[C@@]24CC[C@H](OC2OC[C@@H](O)[C@H](O)[C@H]2O)C(C)(C)[C@@H]4CC[C@H]3[C@]2(C)CC3OC4(C[C@@H](C)C3[C@@]12C)OCC1(C)OC14 (some centres not stated)	inactive	–
CC(=O)N1c2ccccc2C2(O)CC3C(=O)NC(CC(C)C)C(=O)N3C12 (configuration not stated)	inactive	–
C=CC(C)(C)O[C@@H]1O[C@H](CO[C@@H]2OC[C@](O)(CO)[C@H]2O)[C@@H](O)[C@H](O)[C@H]1O	inactive	–
NS(=O)(=O)NCCNc1nonc1C(=Nc1ccc(F)c(Br)c1)NO	inactive	–
CC(=O)OCCC(C)CCC1C(C)(O)CCC2C(C)(C)CCCC21C (configuration not stated)	inactive	–
CC(=O)O[C@@]1(C)C[C@@H](O)[C@]2(O)C=CO[C@@H](O[C@@H]3O[C@H](CO)[C@@H](O)[C@H](O)[C@H]3O)[C@@H]21	inactive	–
CCNC(=O)CCC/C=C\C[C@@H]1[C@@H](/C=C/C(O)CCc2ccccc2)[C@@H](O)C[C@@H]1O (some centres not stated)	inactive	–
C=C1CCC(OC(C)=O)C2(C)CC3(O)OC(=O)C(C)=C3CC12 (configuration not stated)	inactive	–
C=C(C(=O)O)[C@@H]1CC=C2CCC[C@H](C)[C@@]2(C)C1	inactive	–
